# Measured values published in PubChem BioAssay (NCI).
# Compounds without any hit were thinned out: in the full panel of roughly 83,000, 20% have a hit.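 Interpretation: 100, growth as untreated; towards 0, rising growth inhibition; 0, no net growth; 0 to -100, cell death. Compounds scoring below 10 were considered active.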 A number with no mark means an inactive call. Activity calls are given as the source filed them.
# Assays:
# Test in all cases: NCI-60 one-dose screen, 48 h (100 = growth as untreated, 0 = no growth, -100 = all killed)
# Conditions in all cases: 10 µM unless noted
# NCI-H23 lung = tested on: NCI-H23 lung
# NCI-H226 lung = tested on: NCI-H226 lung
# NCI-H322M lung = tested on: NCI-H322M lung
# NCI-H460 lung = tested on: NCI-H460 lung
# HOP-92 NSCLC = tested on: HOP-92 NSCLC
# NCI-H522 lung = tested on: NCI-H522 lung
# A549/ATCC NSCLC = tested on: A549/ATCC NSCLC
# 786-0 renal = tested on: 786-0 renal
# COLO 205 colon = tested on: COLO 205 colon
# DU-145 prostate = tested on: DU-145 prostate
# K-562 leukemia = tested on: K-562 leukemia
# MALME-3M melanoma = tested on: MALME-3M melanoma
# MDA-MB-231 breast = tested on: MDA-MB-231 breast
# RXF 393 renal = tested on: RXF 393 renal
# SF-268 CNS = tested on: SF-268 CNS
# SF-295 CNS = tested on: SF-295 CNS
# SF-539 CNS = tested on: SF-539 CNS
# UACC-257 melanoma = tested on: UACC-257 melanoma
# M14 melanoma = tested on: M14 melanoma
SMILES,growth (NCI-H23 lung),growth (NCI-H226 lung),growth (NCI-H322M lung),growth (NCI-H460 lung),growth (HOP-92 NSCLC),growth (NCI-H522 lung),growth (A549/ATCC NSCLC),growth (786-0 renal),growth (COLO 205 colon),growth (DU-145 prostate),growth (K-562 leukemia),growth (MALME-3M melanoma),growth (MDA-MB-231 breast),growth (RXF 393 renal),growth (SF-268 CNS),growth (SF-295 CNS),growth (SF-539 CNS),growth (UACC-257 melanoma),growth (M14 melanoma)
C#CC(=O)Nc1cccc2c1cc(C)n2-c1nc2c(c(NCc3ccccc3)n1)CCCC2,-43.1% (active),-40.2% (active),-82.4% (active),-48.3% (active),-53.8% (active),-82.2% (active),-46.5% (active),-53.1% (active),-69.1% (active),-97.1% (active),-13.5% (active),-64.4% (active),-53% (active),-94.4% (active),-29.7% (active),-85.4% (active),-79.7% (active),-73% (active),-65.3% (active)
CC(=O)NCCCS(=O)(=O)O,101%,119%,107%,101%,82.2%,83.4%,114%,99.6%,105%,118%,94.8%,106%,102%,–,111%,94.6%,99.5%,104%,111%
Cc1c([N+](=O)[O-])cc(C(C)(C)C)cc1[N+](=O)[O-],97.4%,91.3%,117%,102%,96.4%,60.2%,81.8%,104%,114%,107%,112%,118%,107%,–,93.3%,97.6%,104%,85.4%,107%
CC(=O)Nc1ccc(S(=O)(=O)NC2CCCCC2)cc1,99.9%,86.6%,96.5%,102%,89.3%,92%,93.3%,99.8%,103%,113%,100%,98.1%,97.3%,–,104%,96.4%,103%,95.8%,–
